Results from PMC7826789 (International Journal of Molecular Sciences, 2021).

test system: MARK4; details: Compound Concentration (nM):1000
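Further: KINOMEscan scanMAX binding as percent activity remaining versus control; lower means stronger binding.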

Percent Control, inactive:
Cl.O=S1CCN(Cc2ccc(-c3ccc4ncnc(Nc5ccc(OCc6ccccc6)c(F)c5)c4c3)o2)CC1 [GW576924A] 89%
COc1ccc2[nH]c3c4[nH]c5ccc(OC)cc5c4c4c(c3c2c1)C(=O)NC4=O [GW296115X] 100%
COc1cc2ncnc(Nc3ccc4c(cnn4Cc4ccccc4)c3)c2cc1OC.Cl [GW282449A] 100%
COc1cc(C=NNc2ncnc3c2cnn3-c2ccccc2)ccc1O [GW513184X] 93%
COc1ccccc1-c1cc(/C=C2\C(=O)Nc3ncc(Br)cc32)cc(Br)c1O [GW442130X] 100%
CN1CCN(C(=O)c2ccc(NC(=O)Nc3ccc(N(C)c4ccnc(Nc5ccc(CS(C)(=O)=O)cc5)n4)cc3)cc2)CC1.Cl [GW830263A] 92%
O=C1Nc2ccc(C(=O)c3ccco3)cc2C1=Cc1cc(Cl)c(O)c(Cl)c1 [GW406108X] 100%
COc1cc(/C=N/Nc2ncnc3[nH]ncc23)ccc1O [GW578748X] 60%
Cc1cc(O)cc(C)c1/C=C/c1cncc(C(N)=O)c1 [GW435821X] 78%
CCS(=O)(=O)c1ccc(OC)c(Nc2ncc(-c3cccc(F)c3)o2)c1 [GW621970X] 92%
Cl.O=C(Nc1ccc(Oc2ccc3[nH]c(NC(=O)c4ccco4)nc3c2)cc1)Nc1cc(C(F)(F)F)ccc1F [GW683134A] 100%
Nc1ncnc2occ(-c3ccc(NC(=O)Nc4cc(C(F)(F)F)ccc4F)cc3)c12 [GW770249X] 94%
O=C(Nc1n[nH]c2nc(-c3ccc(O)cc3)c(Br)cc12)C1CC1 [SB-725317] 100%
CC1=C(C(=O)Nc2ccc3[nH]ncc3c2)C(c2ccc(Cl)c(Cl)c2)CC(=O)N1 (stereo not drawn) [GSK299115A] 100%
NS(=O)(=O)c1ccc(N/N=C2\C(=O)Nc3ccc(Cl)cc32)cc1 [GW280670X] 94%
CC1=C(C(=O)Nc2ccc3[nH]ncc3c2)C(c2ccc3ccccc3c2)CC(=O)N1 (stereo not drawn) [GSK270822A] 76%
COc1cccc(-c2c[nH]c3c(N/N=C/c4ccncc4)ncnc23)c1 [GW814408X] 99%
NS(=O)(=O)c1ccc(N/N=C2\C(=O)Nc3ccc(C(=O)NCCc4c[nH]cn4)cc32)cc1 [GW300660X] 100%
CN(C)CCNC(=O)Nc1ccc(N(C)c2ccnc(Nc3ccc(CS(C)(=O)=O)cc3)n2)cc1.Cl [GW830900A] 100%
COc1ccc2cc(-c3c(-c4ccncc4)nc(-c4ccc(S(C)(=O)=O)cc4C)n3C)ccc2c1 [SB-633825] 71%
NS(=O)(=O)c1ccc(N/N=C2\C(=O)Nc3ccc(-c4cnco4)cc32)cc1 [GW276655] 68%
CN(C)c1cc2c(Nc3ccc4c(cnn4Cc4ccccc4)c3)ncnc2cn1 [GW282974X] 90%
COc1ccc2c(-c3ccnc(Nc4cccc(OC(F)(F)F)c4)n3)cnn2n1 [GW810372X] 82%
Cl.O=C(O[C@H]1CN[C@H](C#Cc2cc3ncnc(Nc4ccc5c(cnn5Cc5ccccc5)c4)c3s2)C1)N1CCOCC1 [GSK200398A] 100%
CCS(=O)(=O)c1ccc(OC)c(Nc2ncc(-c3cccc(OC)c3)o2)c1 [GW580509X] 99%
CCc1ccc(Oc2nccc(-c3c(-c4ccc(F)cc4)ncn3C3CCNCC3)n2)cc1 [SB-242719] 100%
NS(=O)(=O)c1ccc(N/N=C2\C(=O)Nc3ccc(C(=O)NCc4ccncc4)cc32)cc1 [GW300657X] 91%
COc1ccc(COc2ccc(Cc3cnc(N)nc3N)cc2OC)cc1 [GW632580X] 57%
NS(=O)(=O)c1ccc(Nc2ncc(-c3ccccc3)o2)cc1 [GW572399X] 100%
COC(=O)Nc1nc2ccc(Oc3ccc(NC(=O)Nc4cc(C(F)(F)F)ccc4F)cc3)cc2s1.Cl [GW693917A] 99%
COc1cc(C)c(N(C)C(=O)CN(C)C)cc1Nc1nc(Nc2cccc(F)c2C(N)=O)c2cc[nH]c2n1 [GSK2219385] 89%
COc1cc(N2CCN(C(C)C)CC2)ccc1Nc1nc(Nc2ccc(F)cc2C(=O)NC[C@@H](O)CO)c2cc[nH]c2n1 [GSK1392956A] 100%
CC(C)COC(=O)c1ccc2c(c1)/C(=C/Nc1ccc(S(N)(=O)=O)cc1)C(=O)N2 [GW416981X] 81%
Cl.c1ccc(Cc2nc3ccc(Nc4ncnc5ccccc45)cc3[nH]2)cc1 [GR269666A] 96%
CCn1c(-c2nonc2N)nc2c(C#CC(C)(C)O)nc(OCCNC)cc21.Cl [GSK949675] 100%
COc1cc2ncn(-c3cc(O[C@H](C)c4ccccc4Cl)c(C(N)=O)s3)c2cc1OC [GSK237701A] 74%
